Key:
Assay in all cases: DAPPL (digital affinity profiling via proximity ligation, sequencing); 10 mM Tris-HCl pH 7.5, 50 mM NaCl, 1 mM DTT, 4% glycerol, room temperature, 30 min; GST-TFs on glutathione beads, 16-mer random dsDNA library, 0.1% formaldehyde crosslink after washing; high values mean tight binding
Conditions in all cases: protein: recombinant; tags: N-terminal GST; dsDNA, one strand shown
[1] = molecular target: T1, FLI1 (Homo sapiens, UniProt Q01543 1-452)
T1 sequence: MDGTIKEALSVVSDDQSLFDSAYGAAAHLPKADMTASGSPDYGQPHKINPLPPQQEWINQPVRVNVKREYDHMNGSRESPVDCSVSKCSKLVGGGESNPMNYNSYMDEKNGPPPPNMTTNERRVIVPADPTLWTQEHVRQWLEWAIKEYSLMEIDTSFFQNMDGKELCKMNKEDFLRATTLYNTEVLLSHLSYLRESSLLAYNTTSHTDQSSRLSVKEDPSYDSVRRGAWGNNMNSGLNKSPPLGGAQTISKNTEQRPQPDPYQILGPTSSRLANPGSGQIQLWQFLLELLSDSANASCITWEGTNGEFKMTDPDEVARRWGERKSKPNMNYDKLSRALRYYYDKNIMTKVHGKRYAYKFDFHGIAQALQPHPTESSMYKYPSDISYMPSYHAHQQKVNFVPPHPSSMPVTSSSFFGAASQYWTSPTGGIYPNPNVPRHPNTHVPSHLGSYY
Procedure, shortened: (§1)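 GST fusions of human transcription factors were expressed in yeast and captured with glutathione beads. Once given DNA barcodes and pooled alongside a tag-only sample, they were incubated for 30 min at room temperature with 200 nmole of a random double-stranded 16-mer DNA library in Tris/NaCl/DTT/glycerol buffer, then washed, crosslinked (0.1% formaldehyde), proximity-ligated, PCR-amplified and sequenced on an Illumina NextSeq500. The binding signal of each hexamer is its read frequency for a factor divided by its frequency for the tag-only sample.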

[2] = molecular target: T2, ELK1 (Homo sapiens, UniProt P19419 1-428)
T2 sequence: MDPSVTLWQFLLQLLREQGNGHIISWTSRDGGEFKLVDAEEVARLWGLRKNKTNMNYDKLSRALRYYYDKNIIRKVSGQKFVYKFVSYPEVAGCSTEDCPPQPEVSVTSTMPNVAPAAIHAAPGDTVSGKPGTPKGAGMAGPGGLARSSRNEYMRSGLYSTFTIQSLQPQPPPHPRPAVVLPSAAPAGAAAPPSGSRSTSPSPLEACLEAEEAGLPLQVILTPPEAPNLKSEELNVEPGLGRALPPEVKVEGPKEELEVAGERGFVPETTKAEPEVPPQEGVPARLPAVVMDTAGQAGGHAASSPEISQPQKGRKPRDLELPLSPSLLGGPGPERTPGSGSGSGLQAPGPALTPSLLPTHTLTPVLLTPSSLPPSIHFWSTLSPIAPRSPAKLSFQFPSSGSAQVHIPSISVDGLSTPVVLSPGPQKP
Procedure, shortened: as §1

[3] = molecular target: T3, GABPA (Homo sapiens, UniProt Q06546 1-454)
T3 sequence: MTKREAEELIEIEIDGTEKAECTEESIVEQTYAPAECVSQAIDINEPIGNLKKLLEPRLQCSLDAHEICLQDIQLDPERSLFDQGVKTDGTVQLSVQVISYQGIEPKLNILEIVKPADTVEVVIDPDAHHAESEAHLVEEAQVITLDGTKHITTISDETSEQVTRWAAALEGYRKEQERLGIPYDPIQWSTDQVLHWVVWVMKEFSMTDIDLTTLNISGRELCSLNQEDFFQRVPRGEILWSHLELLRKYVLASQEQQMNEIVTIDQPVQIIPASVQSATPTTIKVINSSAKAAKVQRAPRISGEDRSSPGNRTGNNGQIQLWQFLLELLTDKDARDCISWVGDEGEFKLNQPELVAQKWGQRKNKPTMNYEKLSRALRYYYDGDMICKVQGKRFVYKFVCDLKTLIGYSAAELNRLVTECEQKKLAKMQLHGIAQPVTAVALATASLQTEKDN
Procedure, shortened: as §1

[4] = molecular target: T4, ERG (Homo sapiens, UniProt P11308 1-479)
T4 sequence: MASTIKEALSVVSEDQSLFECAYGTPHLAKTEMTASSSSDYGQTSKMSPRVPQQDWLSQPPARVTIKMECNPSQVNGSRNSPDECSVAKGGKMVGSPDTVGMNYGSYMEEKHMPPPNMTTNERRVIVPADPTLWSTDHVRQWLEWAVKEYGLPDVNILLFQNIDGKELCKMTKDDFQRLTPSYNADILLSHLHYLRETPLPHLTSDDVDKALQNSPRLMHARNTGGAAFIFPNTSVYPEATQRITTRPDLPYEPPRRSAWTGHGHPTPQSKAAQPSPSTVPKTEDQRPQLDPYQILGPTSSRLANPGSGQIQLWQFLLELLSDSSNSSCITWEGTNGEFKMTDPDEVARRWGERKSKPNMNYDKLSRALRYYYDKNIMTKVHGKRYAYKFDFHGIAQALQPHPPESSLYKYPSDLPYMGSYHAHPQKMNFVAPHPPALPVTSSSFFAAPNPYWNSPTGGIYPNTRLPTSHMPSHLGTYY
Procedure, shortened: as §1

[5] = molecular target: ELF1 (Homo sapiens, UniProt P32519 1-619)
Procedure, shortened: as §1

[6] = molecular target: T5, EHF (Homo sapiens, UniProt Q9NZC4 1-300)
T5 sequence: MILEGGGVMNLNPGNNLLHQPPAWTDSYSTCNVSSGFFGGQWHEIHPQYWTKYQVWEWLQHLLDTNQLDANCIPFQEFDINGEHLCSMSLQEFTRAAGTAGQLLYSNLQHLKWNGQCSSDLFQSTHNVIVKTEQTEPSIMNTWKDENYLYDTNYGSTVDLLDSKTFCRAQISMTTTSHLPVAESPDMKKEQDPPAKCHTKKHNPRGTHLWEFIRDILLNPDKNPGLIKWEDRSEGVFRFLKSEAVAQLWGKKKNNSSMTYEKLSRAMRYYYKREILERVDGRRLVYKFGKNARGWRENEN
Procedure, shortened: as §1

[7] = molecular target: SPI1 (Homo sapiens, UniProt P17947 1-270)
Procedure, shortened: as §1

[8] = molecular target: SPIB (Homo sapiens, UniProt Q01892 1-262)
Procedure, shortened: as §1

[9] = molecular target: T6, ELK3 (Homo sapiens, UniProt P41970 1-407)
T6 sequence: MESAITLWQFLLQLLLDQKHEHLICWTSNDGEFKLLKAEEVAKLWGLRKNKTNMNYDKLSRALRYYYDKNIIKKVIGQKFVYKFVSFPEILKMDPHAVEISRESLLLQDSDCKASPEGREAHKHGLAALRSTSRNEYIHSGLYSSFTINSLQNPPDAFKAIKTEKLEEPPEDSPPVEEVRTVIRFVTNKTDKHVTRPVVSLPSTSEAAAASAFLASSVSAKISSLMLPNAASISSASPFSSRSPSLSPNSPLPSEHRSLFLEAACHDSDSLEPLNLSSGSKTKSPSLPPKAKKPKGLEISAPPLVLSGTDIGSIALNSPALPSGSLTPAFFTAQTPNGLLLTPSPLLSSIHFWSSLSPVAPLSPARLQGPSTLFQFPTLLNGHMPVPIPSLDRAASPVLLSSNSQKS
Procedure, shortened: as §1

Chain of SPIB (Q01892 whole entry): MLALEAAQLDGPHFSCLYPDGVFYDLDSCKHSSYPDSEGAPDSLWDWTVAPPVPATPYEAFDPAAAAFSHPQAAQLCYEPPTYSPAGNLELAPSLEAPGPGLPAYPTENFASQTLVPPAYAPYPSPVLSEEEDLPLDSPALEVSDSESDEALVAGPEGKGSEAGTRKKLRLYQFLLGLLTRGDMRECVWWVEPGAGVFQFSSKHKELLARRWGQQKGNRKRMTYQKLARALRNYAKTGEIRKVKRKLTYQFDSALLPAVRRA
Chain of ELF1 (P32519 whole entry): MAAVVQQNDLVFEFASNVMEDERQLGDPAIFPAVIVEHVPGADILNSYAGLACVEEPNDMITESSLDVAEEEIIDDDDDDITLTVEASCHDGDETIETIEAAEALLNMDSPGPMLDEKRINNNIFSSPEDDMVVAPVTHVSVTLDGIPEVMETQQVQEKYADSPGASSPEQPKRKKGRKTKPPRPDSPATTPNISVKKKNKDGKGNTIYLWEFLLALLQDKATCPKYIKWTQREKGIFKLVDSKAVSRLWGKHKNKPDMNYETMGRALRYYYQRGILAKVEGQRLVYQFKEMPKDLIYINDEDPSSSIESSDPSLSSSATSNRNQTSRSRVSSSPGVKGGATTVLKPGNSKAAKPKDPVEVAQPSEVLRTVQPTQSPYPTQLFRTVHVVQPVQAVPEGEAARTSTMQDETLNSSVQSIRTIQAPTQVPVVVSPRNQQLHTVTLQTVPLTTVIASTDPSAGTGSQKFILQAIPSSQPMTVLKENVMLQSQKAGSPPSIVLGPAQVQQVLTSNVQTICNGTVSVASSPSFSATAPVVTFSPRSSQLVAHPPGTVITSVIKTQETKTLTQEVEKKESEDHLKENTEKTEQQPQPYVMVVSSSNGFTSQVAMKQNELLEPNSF

## CTATCC
[1]
  binding signal: 1.45 fold enrichment (6-mer frequency, TF over GST control)
[2]
  binding signal: 1.4 fold enrichment (6-mer frequency, TF over GST control)
[3]
  binding signal: 1.29 fold enrichment (6-mer frequency, TF over GST control)
[4]
  binding signal: 1.34 fold enrichment (6-mer frequency, TF over GST control)
[5]
  binding signal: 1.38 fold enrichment (6-mer frequency, TF over GST control)
[6]
  binding signal: 1.29 fold enrichment (6-mer frequency, TF over GST control)
[7]
  binding signal: 1.28 fold enrichment (6-mer frequency, TF over GST control)
[8]
  binding signal: 1.4 fold enrichment (6-mer frequency, TF over GST control)
[9]
  binding signal: 1.48 fold enrichment (6-mer frequency, TF over GST control)

Source: publication PMC7862700, “An all-to-all approach to the identification of sequence-specific readers for epigenetic DNA modifications on cytosine”
